Laboratory results from PubChem BioAssay AID1645879 (National Center for Advancing Translational Sciences (NCATS), 2021).
Results filed as inconclusive are left out. The source made the active and inactive calls. Calls follow the shape of the dose curve; as a rule, active = well fitted inhibition curve with a large enough effect; inconclusive = small, poorly fitted or top-dose-only effect; inactive = no such curve, though single readings can be large or run the other way.

Assay: Counterscreen qHTS assay for inhibitors of N-terminal methyltransferase 1 (NTMT1): SPKRIA Counterscreen Assay
Source text: Assay Submitter (PI): Rong Huang Ph.D,
Purdue University, West Lafayette, IN 47907
The N-terminal methytransferase 1 is the first methyltransferase that methylates protein alpha-N-amines and plays an important role in regulating cell mitosis, chromatin interactions and DNA repair. It is observed to be over-expressed in various cancer patient tissues like malignant melanoma and colorectal cancer tissues. Knockdown of NTMT1 in cancer cells causes cell mitotic defects and enhances sensitivity to DNA damaging chemotherapeutics. […] These critical cellular processes in which NTMT1 is implicated, coupled with emerging links to cellular dysfunction, strengthen the inference that NTMT1 is a compelling novel anticancer target. Progress have been made in understanding the molecular properties of NTMT1 and the biological consequences of protein alpha-N-terminal methylation, but there are no specific small molecule probes available for NTMT1 to fully characterize its MTase activity. To address this unmet need, a panel of assay is created and established to enable quantitative high-throughput screening (qHTS) for novel, potent, and selective small molecule NTMT1 inhibitors. Two orthogonal qHTS that use different reagents (ThioGlo vs. MTaseGlo) are developed for primary robotic screening against the NCATS chemical library of more than 400,000 small molecules. Identified inhibitors are reacquired, validated, and further characterized.
MTaseGlo Assay is a luminescence screen that measure the activity of methyltransferases based on the reaction product S-adenosyl homocysteine (SAH). The substrate SAM is converted to SAH upon enzyme activation. MTase-Glo reagent and detection solution convert SAH to ATP and measure the light from the luciferase reaction. Nicotinamide N-methyltransferase (NNMT) is a cystolic enzyme that catalyzes the transfer of a methyl group from the co-factor SAM onto the substrate, nicotinamide (NA) to form 1-methyl-nicotinamide (MNA) and SAH. NNMT MTaseGlo assay is used as a counterscreen to evaluate selectivity of identified inhibitors.
SPKRIA and Ac-RCC-10 control is provided by the Huang laboratory.
PROTOCOL TABLE; SEQUENCE No. (e.g., 1, 2, 3, etc.); […] (e.g., Cells, Incubation, Reagent, etc.); VALUE; DESCRIPTION
1; Reagent; 3 uL; dispense assay buffer.
2; Compound; 23 nL; pin compounds and control into the assay plate.
3; Time; 15 min; room temperature incubation.
4; Reagent; 1 uL; dispensed [4x] substrate or buffer.
5; Time; 30 min; incubate at room temperature.
6; Reagent; 1 uL; dispense MTase-Glo Reagent (R).
7; Time; 30 min; incubate at room temperature.
8; Reagent; 5 uL; dispense [1x] MTase-Glo Detection Solution to allow for ADP to be converted to ATP.
9; Centrifugation; 1,000 RPMs; assay plates were centrifuged.
10; Incubation; 30 min; room temperature.
11; Detection; Luminescence; ViewLux plate reader (clear filter, 10 second exposure).
NOTES (numbers refer to Sequence numbers above; values are from representative experiments)
1; Dispense the assay buffer into Greiner 1536-well black / solid bottom assay plate (Greiner Bio One, Monroe, NC).
2; Pin control inhibitor Ac-RCC1-10 at a final concentration range of 234 nM to 143 uM using a Wako Pin Tool (Wako Automation USA) equipped with a 1536-slotted pin array (Wako Automation, Richmond, VA). Pin compound library into the assay plates (columns 5 - 48) at a final concentration range of 97 nM to 250 uM.
3; Incubate the assay plates at room temperature.
4; Dispense 1 uL of substrate SPKRIA solution (final concentration 1 uM) or 1 uL buffer was added to the wells bringing the final assay volume to 4uL. The assay plate was covered with metal lids.
5; Incubate the assay plate at room temperature.
6; Dispense 1 uL of 5x MTase-Glo Reagent in the assay plate.
7; Incubate at room temperature to allow for SAH to be converted to ADP
8; Dispense 5 uL of 5x MTase-Glo Detection Solution in the assay plate to allow for ADP to be converted to ATP.
9; Assay plates were centrifuged for 15 seconds.
[…]

Q: Which outcome does the source give for `CN(C)CCc1c[nH]c2cccc(O)c12` here?
A: inactive

Q: Which outcome does the source give for `C[C@]12CC[C@H]3[C@@H](CCC4=CC(=O)CC[C@@H]43)[C@@H]1CC[C@@H]2O` here?
A: inactive

Q: Which outcome does the source give for `C[C@]12CCC(=O)C=C1CC[C@@H]1[C@@H]2CC[C@@]2(C)[C@H]1CC[C@]2(C)O` here?
A: inactive

Q: With `C[C@H](N)C(=O)c1ccccc1` as the molecule, how does the outcome read?
A: inactive

Q: Which outcome does the source give for `CC[C@]1(O)CC[C@H]2[C@@H]3CCC4=CCCC[C@@H]4[C@H]3CC[C@@]21C` here?
A: inactive

Q: With `C=CC[C@]1(O)CC[C@H]2[C@@H]3CCC4=CC(=O)CCC4=C3C=C[C@@]21C` as the molecule, how does the outcome read?
A: inactive

Q: With `CCc1cc(OC)c(C[C@H](C)N)cc1OC` as the molecule, how does the outcome read?
A: inactive

Q: Which outcome does the source give for `C[C@@H]1CC2=CC(=O)CC[C@@H]2[C@H]2CC[C@@]3(C)[C@@H](CC[C@]3(C)O)[C@@H]21` here?
A: inactive
